# Screens: PubChem, National Center for Advancing Translational Sciences (NCATS)
# Rows were chosen to be rich in hits. Some 4.6% of all compounds tested hit in one or more screens of this group.
# TRHR PAM = TRH receptor (human) allosteric enhancement. TRHR cells, fluo-8 calcium fluorescence, EC20 TRH enhancement. enhancement, % at 2 µM. actives 0.66% (n = 360,000). AID 493056; in the data active means enhancement above about 30%; further: 0% is about no effect
# Target sequence (P34981 whole entry, looked up): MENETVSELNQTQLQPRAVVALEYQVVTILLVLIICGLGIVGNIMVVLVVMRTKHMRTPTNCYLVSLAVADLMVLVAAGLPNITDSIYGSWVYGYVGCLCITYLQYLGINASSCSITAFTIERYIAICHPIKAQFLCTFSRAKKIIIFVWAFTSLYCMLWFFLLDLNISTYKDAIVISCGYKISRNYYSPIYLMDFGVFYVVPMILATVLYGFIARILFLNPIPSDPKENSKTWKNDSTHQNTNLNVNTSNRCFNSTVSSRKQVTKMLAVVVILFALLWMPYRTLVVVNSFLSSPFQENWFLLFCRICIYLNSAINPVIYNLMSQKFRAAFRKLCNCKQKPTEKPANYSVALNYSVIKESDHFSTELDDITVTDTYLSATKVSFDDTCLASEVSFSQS
#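 Enhancer read-out: after compound pinning and an initial kinetic agonist-mode read, an EC20 of TRH (10 nM final) was injected and fluo-8 calcium signal (Ex 480/Em 530) followed at 1 s/cycle for 100 cycles in TRHR-expressing cells.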
# D1 antag = antagonists of human D1 dopamine receptor; P21728; HEK293 TREx D1 cells, calcium flux, dopamine EC80; active compounds read low; activity change, negative = inhibition, % at 10 µM; actives 3.2% (n = 360,000); AID 504652; in the data active means activity change below about -30%; further: on the % scale 0 is the no-effect control and ±100 the full control effect
#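 Antagonism measured as reduced calcium response to an EC80 dopamine addition following 180 s compound pre-read; cells were inducible HEK293 Trex D1 plated overnight at 30 C, read kinetically at 1 cycle/sec.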
# D1 potentiator = human D1 dopamine receptor positive modulation; actives 0.036% (n = 360,000); HEK293 TREx D1 cells, calcium flux, dopamine EC20 potentiation; AID 504651; potentiation, % at 10 µM; P21728; in the data active means potentiation above about 30%; further: 0% is about no effect
# TRHR agonist = TRH receptor (human) agonism | P34981 | activation, % at 2 µM | AID 493084 | actives 0.18% (n = 360,000) | TRHR cells, calcium flux fluo-8, FDSS agonist mode; further: 0% is about no effect
#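 Steps: seed TRHR cells overnight; add fluo-8 no-wash Ca dye, RT 30 min–1.5 h; record 10 s baseline; pin-transfer compounds; monitor fluorescence 1 cycle/s for the agonist window. Calcium increases flag candidate agonists.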
# D1 ag = human D1 receptor agonism. actives 1% (n = 360,000). HEK293 T-REx D1 cells, calcium flux, agonist mode. P21728. activation, % at 2 µM; further: 0% is about no effect
#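 Inducible HEK293 T-REx D1 cells, force-coupled to calcium signalling, were plated at 4000 cells/well with tetracycline and held overnight at 30 C. After no-wash calcium dye loading, compound-evoked calcium rise over 180 s flagged agonists.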
# * hit, by the source's call; / = not tested or not shown. Unless noted, no stated cut-off is given here; in the data, active means activation above about 30%; inactive means the rest.
SMILES,TRHR PAM,D1 antag,D1 potentiator,TRHR agonist,D1 ag
COc1cc2ccccc2cc1C(=O)Nc1ccc(N2CCN(C)CC2)cc1,2,-61*,-8,1,9
CC(C)[C@H](NS(=O)(=O)c1cccc(C(F)(F)F)c1)C(=O)OCC(N)=O,39*,0,5,2,2
CSc1cccc(NC(=S)N(CCC(C)C)C(C)c2ccncc2)c1 (configuration not stated),1,-34*,-5,-1,6
CSCCC(NC(=O)COc1ccccc1)C(=O)N1CCC(C(N)=O)CC1 (configuration not stated),2,-31*,/,0,1
COc1ccc(Cc2nc3ccccc3n2Cc2ccccc2C)cc1,-3,-15,-2,1,23
O=C(NCCCc1nc2ccccc2n1Cc1ccc(F)cc1)C1CCCCC1,-7,1,-1,-1,-3
CCOc1ccc(CCNC(=O)c2cccc(NC3=NC4CS(=O)(=O)CC4S3)c2)cc1 (configuration not stated),34*,-2,-5,-1,1
O=C(NCCc1cccs1)C1CCC(=O)N(CCc2cccc(F)c2)C1 (configuration not stated),-8,2,2,0,-1
CCn1ncc(C2=NOC(C(=O)NCC(C)C)C2)c1C (configuration not stated),-2,12,-4,2,1
COc1ccc(CNCCC(c2ccc(F)cc2)c2ccc(OC)cc2)cc1 (configuration not stated),8,4,-5,1,34*
O=C1CCc2cc(S(=O)(=O)NC(C(=O)Nc3ccc(F)cc3)c3ccccc3)ccc2N1 (configuration not stated),-1,-9,1,0,2
Cc1cccc(N2CCN(c3ccc4cc(S(=O)(=O)N5CCC(C)CC5)ccc4n3)CC2C)c1 (configuration not stated),6,7,-3,-1,2
COC(=O)C1=C(C)N(Cc2ccccc2)C(=NCc2ccc(OC)cc2)N[C@H]1c1ccc(Br)cc1,9,0,-1,1,1
Cc1cc(C)n(-c2ccc(C(=O)Nc3cccc([N+](=O)[O-])c3)cc2)n1,1,-36*,-3,0,13
COc1ccc([C@@H]2CC(=O)c3c(O)cc(O)cc3O2)cc1O,-1,-15,-1,0,-2
CCOC(=O)/C(C#N)=C\c1cc(C)n(-c2ccccc2)c1C,5,-27,0,-1,3
CC(C)Cc1nnc(NC(=O)CCC(=O)N2CCN(Cc3ccc(Cl)cc3)CC2)s1,2,-17,-6,0,14
CCC(C(=O)OCC(=O)NC(=O)c1ccccc1)c1ccccc1 (configuration not stated),-2,-10,-5,-1,70*
CCOc1ccccc1NS(=O)(=O)c1ccc2c(c1)CC(C)N2C(=O)C1CC1 (configuration not stated),6,-25,1,0,12
CN1CCN(c2ccc(NC(=O)c3cccc(OCc4ccccc4)c3)cc2)CC1,3,-64*,-8,-1,14
Cc1cc(C)cc(N(CC(=O)Nc2c(C)cc(C)cc2C)S(=O)(=O)c2c(C)nn(C)c2C)c1,-4,7,3,0,3
COc1ccc(C(CNC(=O)c2cccc(S(=O)(=O)Nc3ccc(F)cc3)c2)N(C)C)cc1 (configuration not stated),33*,-23,-6,0,44*
O=C(Cn1cc(C(F)(F)F)ccc1=O)N1CCN(S(=O)(=O)c2ccccc2)CC1,40*,-4,0,-1,1
N#CN1CCC(NS(=O)(=O)c2ccc(F)cc2)CC1,4,-7,8,1,-1
O=S(=O)(NCc1ccc(F)cc1)c1ccc(Br)cc1Br,-9,-32*,3,0,-1
SMILES,TRHR PAM,D1 antag,D1 potentiator,TRHR agonist,D1 ag
COCCCn1c(=O)c2sccc2n2c(CCCC(=O)Nc3cccc(C(F)(F)F)c3)nnc12,12,-28,-4,0,2
Cc1nnc(SCc2cc(=O)[nH]c(Nc3nc(C)c4cc(C)c(C)cc4n3)n2)s1,1,-73*,-2,-1,0
COc1ccc(C2N3CC4(C)CN2CC(c2ccccc2)(C3)C4=O)cc1OC (configuration not stated),0,10,1,1,0
Cc1nnc(-c2ccccc2)nc1N1CCOCC1,-7,65,0,4,6
N#Cc1nc(Nc2cccc(-c3ccccc3)c2)nc(NC2CCCC2)n1,1,-31*,-5,1,5
CCSc1nc2c(c(=O)[nH]1)C(c1ccc(C)cc1)C1=C(CCCC1=O)N2 (configuration not stated),-5,-4,-6,0,6
CCOc1ccc(CC(=O)Nc2nnc3n2CCS3)cc1,1,6,0,-1,-1
